Experimental findings from paper PMC5540273 (PLoS ONE, 2017) are described below.

What all share (settings): concentration: 1 μM,replicates: in singlicate; n = 1
Experiment [1] deals with ADCK4.
The test system of experiment [2] is AKT1.
The test system of experiment [3] is AKT2.
Experiment [4] relates to AKT3.
Experiment [5] concerns ALK.
The subject of experiment [6] is T1, AMPK-alpha1.
T1 construct: gene PRKAA1

Experiment [7] deals with T2, AMPK-alpha2.
T2 construct: gene PRKAA2

Experiment [8] relates to ANKK1.
Experiment [9] deals with T3, ARK5.
T3 construct: gene NUAK1

Experiment [10] has as its system T4, ASK1.
T4 construct: gene MAP3K5

Experiment [11] concerns T5, ASK2.
T5 construct: gene MAP3K6

Experiment [12] concerns AURKA.
Experiment [13] deals with AURKB.
The test system of experiment [14] is AURKC.
Experiment [15] deals with AXL.
Experiment [16] relates to T6, BIKE.
T6 construct: gene BMP2K

Experiment [17] has as its system BLK.
The test system of experiment [18] is BMPR1A.
Experiment [19] has as its system BMPR1B.
Experiment [20] concerns BMPR2.
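Also: KINOMEscan kinase panel screen.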

Turning to `C[C@@H]1CNc2c(sc3ccc4nc(-c5ccncc5)ccc4c23)C(=O)N1`, the “%Inh” value in [1] came out at 0%; in experiment [2], 0%; in experiment [3], 18%; in experiment [4] it was 22%; in experiment [5], 33%; in [6] it was 20%. In addition, the “%Inh” value in [7] is 0%; in [8] it was 0%; in experiment [9] it was 0%; in experiment [10] it was 90%; in experiment [11] it was 0%; in [12], 0%. Moreover, the “%Inh” value in experiment [13] was 17%; in [14], 9%; in [15], 81%; in experiment [16], 19%; in experiment [17] it was 0%; in experiment [18] it was 12%. The “%Inh” value in experiment [19] worked out at 7%; in [20], 0%.

As for `CC(=O)Nc1nc2cnc(Nc3cc(NC(=O)c4cccc(CC(C)(C)C#N)c4)ccc3C)nc2s1`, the “%Inh” value in experiment [1] is given as 0%; in [2] it was 12%; in experiment [3], 5%; in experiment [4], 0%; in [5] it was 42%; in experiment [6] it was 3%. In addition, the “%Inh” value in experiment [7] was determined as 7%; in experiment [8], 0%; in [9], 7%; in [10] it was 7%; in [11] it was 0%; in experiment [12], 11%. Also, the “%Inh” value in [13] came out at 3%; in [14], 0%; in [15] it was 20%; in experiment [16] it was 0%; in experiment [17] it was 32%; in experiment [18], 0%. Moreover, the “%Inh” value in experiment [19] came out at 2%; in experiment [20] it was 0%.

`Cc1ccc(Nc2ccnc(Nc3ccc4c(c3)CS(=O)(=O)C4)n2)cc1O.Cl` [GW579362]: the “%Inh” value in experiment [1] is given as 100%; in experiment [2] it was 0%; in experiment [3], 0%; in experiment [4] it was 0%; in [5], 51%; in experiment [6] it was 10%. Also, the “%Inh” value was 17% in experiment [7]; 44% in experiment [8]; 25% in [9]; 0% in [10]; 3% in [11]; 100% in experiment [12]. In addition, the “%Inh” value in experiment [13] was determined as 85%; in experiment [14] it was 97.9%; in experiment [15] it was 86%; in experiment [16] it was 99.8%; in experiment [17], 99.5%; in [18], 85%. The “%Inh” value worked out at 99.8% in [19] and 62% in [20].

Regarding `Nc1nccc(-c2ccc3c(N)n[nH]c3c2)n1` [GSK1034945], the “%Inh” value amounted to 33% in experiment [1]; 0% in experiment [2]; 10% in experiment [3]; 0% in [4]; 20% in experiment [5]; 0% in [6]. For the same compound, the “%Inh” value in experiment [7] was 0%; in [8] it was 31%; in experiment [9] it was 0%; in experiment [10], 0%; in experiment [11] it was 0%; in experiment [12], 0%. The “%Inh” value is given as 0% in experiment [13]; 51% in experiment [14]; 0% in experiment [15]; 94.4% in [16]; 25% in [17]; 12% in [18]. Besides, the “%Inh” value amounted to 87% in experiment [19] and 0% in experiment [20].

On to `CS(=O)c1ccc(-c2coc3ccc(-c4n[nH]c(=O)o4)cc23)cc1` (stereo not drawn), for which the “%Inh” value was determined as 12% in [1]; 0% in experiment [2]; 0% in experiment [3]; 26% in [4]; 13% in [5]; 100% in experiment [6]. For the same compound, the “%Inh” value is reported as 5% in experiment [7]; 36% in experiment [8]; 10% in experiment [9]; 0% in [10]; 23% in [11]; 13% in [12]. For the same compound, the “%Inh” value in [13] was 26%; in [14] it was 0%; in [15], 3%; in [16] it was 17%; in experiment [17] it was 4%; in [18] it was 10%. In addition, the “%Inh” value in experiment [19] is 32%; in experiment [20], 9%.

As to `CCn1c(-c2nonc2N)nc2cncc(CNC3CCNCC3)c21.Cl` [SB-747651], the “%Inh” value amounted to 11% in experiment [1]; 72% in experiment [2]; 51% in experiment [3]; 66% in [4]; 63% in [5]; 6% in experiment [6]. Moreover, the “%Inh” value in [7] is 0%; in experiment [8], 22%; in experiment [9], 9%; in experiment [10] it was 9%; in experiment [11] it was 8%; in experiment [12] it was 6%. In addition, the “%Inh” value amounted to 23% in [13]; 0% in [14]; 100% in [15]; 0% in experiment [16]; 8% in experiment [17]; 0% in [18]. Also, the “%Inh” value in experiment [19] came out at 0%; in experiment [20], 17%.

For the compound `COc1ccc(Nc2nccc(N3CCC(NC(=O)c4cccc(C#N)c4)C3)n2)cc1` (stereo not drawn) [GSK1379730], the “%Inh” value in experiment [1] is reported as 9%; in experiment [2], 0%; in experiment [3], 0%; in experiment [4] it was 0%; in [5], 28%; in experiment [6], 0%. Besides, the “%Inh” value in experiment [7], in [8], in experiment [9], in experiment [10], in experiment [11] and in experiment [12] was 0% in each case. Besides, the “%Inh” value in experiment [13] amounted to 0%; in experiment [14], 22%; in experiment [15], 21%; in [16] it was 22%; in [17], 38%; in experiment [18] it was 6%. For the same compound, the “%Inh” value in [19] and in experiment [20] was 0% each time.

For `CN(c1ccccc1CNc1nc(Nc2ccc3c(c2)CC(=O)N3)ncc1C(F)(F)F)S(C)(=O)=O`, the “%Inh” value in [1] worked out at 0%; in experiment [2], 0%; in experiment [3], 0%; in experiment [4], 0%; in experiment [5] it was 92.4%; in experiment [6], 74%. In addition, the “%Inh” value in experiment [7] is recorded as 70%; in experiment [8], 0%; in [9] it was 92.1%; in experiment [10], 0%; in experiment [11], 0%; in [12] it was 97.2%. For the same compound, the “%Inh” value in [13] was 98.7%; in experiment [14], 84%; in experiment [15] it was 92.4%; in experiment [16], 56%; in experiment [17], 64%; in [18], 12%. The “%Inh” value in experiment [19] and in [20] was 0% throughout.

As for `CN(c1ccc2c(c1)nc(NCc1ccc(F)cc1)n2C)c1ccnc(Nc2ccc(CS(C)(=O)=O)cc2)n1.Cl` [GW813244], the “%Inh” value in experiment [1] turned out to be 21%; in [2], 8%; in experiment [3], 0%; in experiment [4], 1%; in experiment [5] it was 0%; in experiment [6], 11%. Further, the “%Inh” value in [7] came out at 5%; in experiment [8], 0%; in experiment [9], 4%; in [10], 37%; in experiment [11], 0%; in experiment [12], 77%. Moreover, the “%Inh” value is given as 70% in [13]; 67% in experiment [14]; 68% in experiment [15]; 33% in experiment [16]; 57% in [17]; 16% in experiment [18]. In addition, the “%Inh” value in experiment [19] worked out at 0%; in experiment [20] it was 10%.
